Shown are actives, neighbours in structure and some others; about 4.6% of the full set was active somewhere.
UCHL1 block: inhibitors of human UCHL1 deubiquitinase. purified UCHL1, Ub-rhodamine cleavage fluorescence. inhibition, % at 20 µM. P09936. hit rate 0.2% among 47,000
Target sequence (P09936 whole entry, looked up): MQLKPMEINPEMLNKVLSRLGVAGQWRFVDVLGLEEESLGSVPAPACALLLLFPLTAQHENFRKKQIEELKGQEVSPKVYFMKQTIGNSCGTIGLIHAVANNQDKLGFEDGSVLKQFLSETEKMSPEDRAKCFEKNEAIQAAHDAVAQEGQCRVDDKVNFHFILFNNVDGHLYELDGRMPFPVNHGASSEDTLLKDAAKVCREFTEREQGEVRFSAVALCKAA
USP10 block: blocks human USP10 ubiquitin-rhodamine cleavage | purified USP10, Ub-rhodamine fluorescence, 60 min | hit rate 1.1% among 47,000 | inhibition, % at 20 µM | AID 1645856
USP7 inh: human USP7 deubiquitinase inhibition; AID 1645854; hit rate 0.3% among 47,000; inhibition, % at 20 µM; Q93009; purified USP7, Ub-rhodamine cleavage fluorescence
USP8 inh: inhibitors of human USP8 deubiquitinase; P40818; purified USP8, Ub-rhodamine cleavage fluorescence, 30 min; inhibition, % at 20 µM; hit rate 4.2% among 47,000; AID 1645853
Each line names hits and unclear results; the compound was inactive in the other large screens. Rule as the data show it: active = inhibition above about 30%; inactive = the rest.

CCOC(=O)c1cc2c(ccn2-c2ccc(F)cc2)n1CC(=O)N(C)C1CCCCC1	none
CN1C(=O)C(C)(C)COc2ccc(NS(=O)(=O)c3cc(F)ccc3F)cc21	USP8 inh 44
O=C(N[C@@H]1[C@@H](c2ccccc2)[C@@H](CO)N2CCC[C@H]12)N1CCOCC1	none
CCN[C@H]1C[C@@H](c2ccccc2)OC2(CCN(Cc3ccnn3C)CC2)C1	none
COCCN1C(=O)c2[nH]nc(-c3ccccc3O)c2C1c1cccc(OCc2ccccc2)c1 (configuration not stated)	USP8 inh 64.7
CCc1cnc(N2CC[C@@H]3Oc4ccccc4S(=O)(=O)N(CC)[C@H]3CC2)nc1	none
COc1ccccc1C(=O)N1c2ccccc2NC(=O)CC1C (configuration not stated)	none
FC(F)(F)c1ccc(-c2nc(-c3ccc4c(c3)OCCCO4)cs2)cc1	none
COc1ccc(CC(C#N)(C(=O)NC2CCCCC2)c2nc3ccccc3[nH]2)cc1 (configuration not stated)	USP8 inh 69.7
CC(OC(=O)c1ccc(NS(=O)(=O)c2ccc3c(c2)OCCO3)cc1)C(=O)Nc1cccc2ccccc12 (configuration not stated)	none
Cc1nc(SCC(=O)NC(C)c2ccccc2)c2oc3ccccc3c2n1 (configuration not stated)	USP10 block 40
COCCn1c(=O)[nH]c(=O)c2c3c(cnc21)C(=O)CC(c1ccc(F)cc1)C3 (configuration not stated)	USP8 inh 68
Cc1ccc(C(=O)Nc2ncn(CC(=O)Nc3ccccc3)n2)cc1	none
Cc1cccc(Cl)c1NC(=O)Nc1ccc(NC(=O)c2ccccc2O)cc1	USP10 block 38.8, USP8 inh 41.6
COC(=O)c1ccccc1NC(=O)c1cc2ccccc2c(=O)s1	none
Cc1csc(NC(=O)c2c[nH]c3ccc(F)cc3c2=O)n1	USP10 block 46.2, USP8 inh 85.3
COc1cccc(CCNC(=O)c2cccc(N3C(=O)C(C)(C)CS3(=O)=O)c2)c1	none
O=C(COc1ccc(N2CC(C(=O)NCc3ccc4c(c3)OCO4)CC2=O)cc1)Nc1ccc(F)cc1 (configuration not stated)	USP10 block 49.4, USP8 inh 52.6
Cc1cc(C)cc(-n2ccnc(SCC(=O)Nc3cccc(Cl)c3)c2=O)c1	none
Cc1cccc(CNC(=O)C2CCCN(S(=O)(=O)N3CCCCC3)C2)c1 (configuration not stated)	USP8 inh 32.3
COc1ccc(C2c3c(-c4ccccc4O)n[nH]c3C(=O)N2CCc2ccc(OC)c(OC)c2)cc1 (configuration not stated)	USP8 inh 61
Cc1noc(C)c1COc1ccc(CC(=O)Nc2ccc3[nH]c(=O)[nH]c3c2)cc1	none
O=C(Cn1c(Cc2ccccc2)nc2ccccc21)N1CCc2ccccc21	USP8 inh 49
COc1ccc(NC(=O)CCN2C(=O)[C@@H]3Cc4ccccc4CN3C2=O)cc1	none
COc1ccc(CN2CCc3nc(-c4ccncc4)[nH]c(=O)c3C2)cc1O	none
COc1ccccc1NC(=O)Nc1ccc(NC(=O)c2ccccc2O)cc1	USP8 inh 84.8
CCOc1ccc(-c2ccc3nnc(SCC(=O)Nc4ccc(F)cc4)n3n2)cc1	USP10 block 38, USP8 inh 78
Cc1cc(-c2cnc(C)nc2C2CCCN(CC(=O)N3CCCC3)C2)on1 (configuration not stated)	none
O=C(Nc1cnc(N2CCCCCC2)nc1)c1ccccc1	none
CCOC(=O)CCC(=O)Nc1c(C(=O)Nc2ccc3c(c2)OCCO3)oc2ccccc12	none
CC(=O)Nc1ccc(NC(=O)Nc2ccc(F)cc2)cc1	none
Oc1ccc(-c2nnc(Nc3ccc(Cl)c(Cl)c3)c3ccccc23)cc1	USP8 inh 53
C/C(=C\c1ccccc1)CN1CCC(O)(c2ccc(C)cc2)CC1	USP8 inh 34
O=C1COc2ccc(C(=O)NCc3ccc4c(c3)OCO4)cc2N1	none
COc1ccccc1-c1nc(CN2CCN(c3ccccn3)CC2)cs1	none
CC(=O)OC(c1nc2ccccc2c(=O)n1C1CC2(OC1=O)c1ccccc1N1C(=O)C(C)NC12)C(C)C (configuration not stated)	none
C/C=C/C=C/[C@@H]1Cc2cc(O)cc(O)c2O1	UCHL1 block 60.5, USP10 block 32.6, USP8 inh 74.2
CCOc1cccc(-c2cc(C(=O)Nc3ccc4c(c3)OCO4)c3ccccc3n2)c1	USP8 inh 36
CNc1nc(C2CCN(C(=O)C3(c4cccc(C)c4)CCOCC3)C2)nc2c1CN(C)CC2 (configuration not stated)	none
Cc1cccc(CNC(=O)Cn2c(=O)c(C)nc3cc(C)c(C)cc32)c1	USP8 inh 32
CNc1cncc(C2CCN(C(=O)c3ccn(C)n3)CC2)n1	none
Fc1ccc(-c2cn3c4ccccc4n(Cc4ccc(Cl)cc4)c3n2)cc1	USP8 inh 62
c1ccc2c(c1)CCN(c1ncnc3c1[nH]c1ccccc13)C2	USP8 inh 44
CCN(CC)S(=O)(=O)c1ccc(/C(=C\Nc2ccc(Cl)cc2)c2ncc(C(F)(F)F)cc2Cl)s1	USP8 inh 36
CCCCOc1cccc(C(=O)Nc2ccc(OCC)c3ncccc23)c1	USP8 inh 83
CC1(C)CS(=O)(=O)N(c2cccc(C(=O)N3CCN(c4ccccn4)CC3)c2)C1=O	none
Cc1ccc(Cn2nnc3c(=O)[nH]c(C4CCN(S(=O)(=O)c5ccc(S(=O)(=O)NC6CCCC6)cc5)CC4)nc32)cc1	USP10 block 33.7
Cc1ccc(C)c(NC(=O)CSc2nnc(-c3cccnc3)o2)c1	none
O=C(Nc1cc(F)c2nc(N3CCOCC3)ccc2c1)C1CCCCC1	USP8 inh 71
CCCn1c(=O)c2nscc2n(CC(=O)Nc2ccccc2)c1=O	none
Clc1ccc(-c2cc3n(c2)CCc2cc4c(cc2-3)OCO4)cc1	USP8 inh 70.3
O=C(NCCc1ccccc1)c1cn2cc(Cl)ccc2n1	none
COc1ccccc1CNC(=O)CCC1CCCC1	none
CCCCCCCC/C=C\CCCCCCCC(=O)O	none
CC(C)(NC(=O)C1CCCCC1)c1nc2c(c(C(N)=O)n1)OCCO2	USP7 inh 81
CCCCCCCCCCCCCCCc1cc(O)cc(O)c1	USP10 block 30
Cc1c(CC(=O)N2CCN(c3ccc(Cl)cc3)CC2)c(=O)oc2cc(O)c(Cl)cc12	USP8 inh 41
CCc1ccccc1NC(=O)N1CCCC(CN2CCc3ccccc3C2)C1 (configuration not stated)	none
Cc1ccc(-n2ccnc2N2CCN(CC(=O)Nc3ccccc3F)CC2)cc1	none
O=C(Nc1nc2c(s1)CCC2C(=O)Nc1ccc2c(c1)OCO2)c1ccccc1 (configuration not stated)	USP8 inh 38.3
CCOc1ccccc1NC1c2ccccc2C(=O)N1c1cccnc1 (configuration not stated)	USP8 inh 71
COc1ccc([N+](=O)[O-])cc1NC(=O)COC(=O)c1ccc2[nH]c3c(c2c1)CCCC3	USP10 block 50, USP8 inh 60

Assay outcomes from PubChem.
